Rows were chosen to be rich in hits. Some 5.1% of all compounds tested hit in one or more screens of this group.
MPTP block: mitochondrial permeability transition pore inhibitors, primary screen, biochemical, isolated mouse mitochondria, absorbance; Ca2+ swelling absorbance, 30 min; inhibition, % at 10 µM; actives 1.4% (n = 360,000); AID 602449, 2012;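 active = inhibition of 50% or more, scaled per plate between neutral and stimulator controls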
CRFR2-BP antag: antagonists of CRF-BP/CRF-R2 complex, primary screen, cell-based, HEK293, calcium dye fluorescence, uHTS | actives 0.59% (n = 350,000) | inhibition, % at 11.8 µM | CRF-induced calcium fluorescence;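 active = inhibition of the ligand-induced calcium signal above about 50% at the single tested concentration, limit read from the data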
GRIN3A LBD mod: binders of NR3A ligand-binding domain, primary screen, biophysical, differential scanning fluorimetry, uHTS; actives 2.5% (n = 340,000); Tm shift relative to glycine control, % at 25 µM; Glutamate receptor ionotropic, NMDA 3A (GRIN3A) ligand-binding domain; AID 1259313, 2017; NR3A LBD differential scanning fluorimetry, Tm shift; 0% = protein alone, 100% = glycine-bound protein;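 active = melting temperature shift of at least 10% of the positive control shift, at one fixed dose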
TMEM16A inh: TMEM16A chloride channel inhibitors, primary screen, cell-based, HTS; normalized B-score (activity score, 25-100; higher = stronger inhibition) at 10 µM; Anoctamin-1 (Mus musculus), Q8BHY3; actives 1.2% (n = 310,000); HEK293 TMEM16A/YFP iodide influx fluorescence, ionomycin; AID 588511, 2011;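 active = ratio plate-corrected score three or more library SD toward inhibition, starting fluorescence score within five deviations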;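 also: score derived from kinetic fluorescence span divided by baseline fluorescence per well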
Target sequence (Q8BHY3 whole entry, looked up): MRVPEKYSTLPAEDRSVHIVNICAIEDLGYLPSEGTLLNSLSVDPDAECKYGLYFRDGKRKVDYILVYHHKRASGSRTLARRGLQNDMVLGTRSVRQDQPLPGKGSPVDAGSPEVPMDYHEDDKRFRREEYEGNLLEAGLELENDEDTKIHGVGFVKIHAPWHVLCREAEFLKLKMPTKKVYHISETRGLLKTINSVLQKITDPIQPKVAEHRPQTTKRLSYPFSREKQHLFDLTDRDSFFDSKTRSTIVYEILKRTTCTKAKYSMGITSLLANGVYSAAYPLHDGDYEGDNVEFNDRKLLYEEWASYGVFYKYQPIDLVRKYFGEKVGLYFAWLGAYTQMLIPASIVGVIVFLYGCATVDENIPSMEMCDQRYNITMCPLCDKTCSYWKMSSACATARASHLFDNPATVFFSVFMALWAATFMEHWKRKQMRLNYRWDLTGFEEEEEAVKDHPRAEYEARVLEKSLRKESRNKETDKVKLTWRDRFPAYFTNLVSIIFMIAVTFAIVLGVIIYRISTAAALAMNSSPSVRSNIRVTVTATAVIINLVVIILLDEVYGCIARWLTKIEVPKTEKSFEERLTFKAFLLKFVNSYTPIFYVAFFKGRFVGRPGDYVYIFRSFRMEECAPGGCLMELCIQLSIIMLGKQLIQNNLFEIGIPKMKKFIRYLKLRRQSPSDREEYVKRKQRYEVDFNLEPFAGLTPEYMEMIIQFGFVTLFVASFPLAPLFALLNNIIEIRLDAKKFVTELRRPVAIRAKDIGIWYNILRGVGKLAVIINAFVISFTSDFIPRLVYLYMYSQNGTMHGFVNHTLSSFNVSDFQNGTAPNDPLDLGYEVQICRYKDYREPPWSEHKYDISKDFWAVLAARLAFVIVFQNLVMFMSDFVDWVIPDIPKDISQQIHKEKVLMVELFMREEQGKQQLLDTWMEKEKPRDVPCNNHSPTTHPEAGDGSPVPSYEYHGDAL
CRFR2-BP ag: agonists of CRF-BP/CRF-R2 complex, primary screen, cell-based, HEK293, calcium dye fluorescence, uHTS | calcium dye fluorescence (FLIPR); percent of saturating CRF peptide response | activation, % at 13.2 µM | actives 0.46% (n = 350,000) | AID 588473, 2011;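 active = activation of at least 50%, plus an integration ratio under a set limit after plate pattern correction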
TMEM16A act: TMEM16A chloride channel activators or potentiators, primary screen, cell-based, HTS; Anoctamin-1 (Mus musculus), Q8BHY3; AID 623877, 2012; HEK293 TMEM16A/YFP-H148Q/I152L, iodide quench fluorescence; hits give low values; B-score at 10 µM; actives 0.3% (n = 340,000);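 active = fluorescence-ratio B-score plate-corrected deviation score at least 3 library SD below zero, with starting fluorescence score within 5 deviations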;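 also: channel opened by trigger with iodide after compound preincubation; score built on the fluorescence ratio of max minus min over baseline; more negative score means more quench and so TMEM16A activation or potentiation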
Each line names hits and unclear results; the compound was inactive in the other large screens.

Nc1nonc1-n1nnc(C(=O)N/N=C/c2ccc(OCc3ccccc3F)cc2)c1CNc1ccccc1	GRIN3A LBD mod 34
Cc1ccc2[nH]c(C(=O)N/N=C/c3ccccc3O)c(C)c2c1	GRIN3A LBD mod 19.5
CCn1c(=O)c2c(n3cnnc13)-c1ccccc1CC21CCCCC1	TMEM16A act -9.6
COc1ccc(NC(=O)COc2nsnc2N2CCOCC2)c(OC)c1	GRIN3A LBD mod 14.0
COc1ccc(-c2cc(C(F)(F)F)nc(SCCC(=O)N3CCN4CCCC4C3)n2)cc1 (stereo unspecified)	none
CCOc1ccc(S(=O)(=O)N2CCCC2)cc1	GRIN3A LBD mod 12.7
CCOC(=O)c1c(-c2ccc(C)cc2)csc1NC(=O)C1CCCO1 (stereo unspecified)	GRIN3A LBD mod 10
Nc1cc(S(=O)(=O)N2CCCCC2)ccc1N1CCOCC1	none
Cc1[nH]n(-c2ccccc2)c(=O)c1C=Nc1ccc(S(=O)(=O)N=C(N)N)cc1	none
O=C(NC(=S)Nc1nc(-c2ccc([N+](=O)[O-])cc2)cs1)c1ccco1	GRIN3A LBD mod 20.0
CCCNC(=O)C1(C)CCN(C(=O)c2cc(F)cc(F)c2)C1 (stereo unspecified)	none (no result: CRFR2-BP antag, GRIN3A LBD mod, TMEM16A inh, CRFR2-BP ag, TMEM16A act)
COc1ccc2nc(/N=C/c3c(C)[nH]n(-c4ccc(C)cc4C)c3=O)sc2c1	CRFR2-BP ag 65
Cc1cccc(Nc2ccccc2C(=O)O)c1C	GRIN3A LBD mod 14.3
O=S(=O)(c1ccc(Cl)cc1)N1CCN(Cc2ccncc2)CC1	none
COc1ccc(NC(=O)CN(C)C(=O)/C=C/c2cn(-c3ccccc3)nc2-c2ccc(F)cc2)cc1	GRIN3A LBD mod 10
Cn1c(CC(=O)NC(C)(C)CO)c(Sc2ccccc2)c2ccccc21	none
O=C(O)CCN(CC(=O)c1ccc(Cl)cc1)S(=O)(=O)c1ccc([N+](=O)[O-])cc1	none
COc1ccc(-c2nc3ccc(C)cc3c(=O)o2)cc1OC	none
COc1ccc(NC(=O)CN(C)CC(=O)NCCc2ccc(F)cc2)cc1	none (no result: TMEM16A inh)
Cc1ccc(NC(=O)c2cc3ccccc3o2)cc1S(=O)(=O)N(C)C	none (no result: TMEM16A inh)
CCC1=NN(C(=O)c2ccc(C)cc2)C(O)(c2ccc(Br)cc2)C1 (stereo unspecified)	none
COc1ccc(C(C(=O)NC2CCCCC2)N(Cc2ccco2)C(=O)c2ccccn2)c(OC)c1 (stereo unspecified)	none
CCOc1cc(CNCCSc2nnnn2C)cc(Br)c1OCc1ccccc1	none
COc1ccc(NC(=O)Nc2ccc(N(C)C)cc2)cc1	GRIN3A LBD mod 11.8
CCc1sc(C(=O)NCCc2ccc(S(N)(=O)=O)cc2)cc1Br	CRFR2-BP antag 61
Oc1ccc(/C=N/n2c3ccccc3c3ccccc32)cc1	GRIN3A LBD mod 16
CCN(CC(=O)NC1CCCC1)S(=O)(=O)c1ccc(Br)cc1	GRIN3A LBD mod 11.1
Cc1ccccc1Cn1c(C)c(C(=O)NCC(C)C)sc1=O	none (no result: CRFR2-BP antag, GRIN3A LBD mod, TMEM16A inh, CRFR2-BP ag, TMEM16A act)
NC(=O)CC[C@H](NC(=O)OCc1ccccc1)C(=O)OCc1ccc(Cl)cc1	none
CC1=C(C(=O)NC(C)C)C2(CCC(C)CC2)OC1=O (stereo unspecified)	TMEM16A inh 25
O=C(/C=C/c1ccccc1O)c1ccccc1	none (no result: TMEM16A inh)
CCOC(=O)N1CCN(c2ncnc3c2[nH]c2ccc(OC)cc23)CC1	none
Cc1ccc(-c2cc(N)n(-c3ccccc3)n2)cc1	GRIN3A LBD mod 26
CCOC(=O)c1c(C)[nH]c(C(=O)OCC(=O)Nc2cc(Cl)ccc2OC)c1C	none
Cc1nc2ccccn2c1C(=O)/C=C/c1ccc(F)cc1	GRIN3A LBD mod 13
CC(C)(O)CC[C@@H](O)[C@](C)(O)C1CC[C@@]2(O)C3=CC(=O)[C@@H]4C[C@@H](O)[C@@H](O)C[C@]4(C)C3CC[C@]12C (stereo partly specified)	GRIN3A LBD mod 10.1 (no result: TMEM16A inh)
Cc1ccc(SCCC(=O)OCC(=O)Nc2ccc(S(N)(=O)=O)cc2)cc1	TMEM16A act -4.91

High-throughput results: PubChem, several laboratories
